Assay results from PubChem BioAssay.
Calls of active or inactive are those of the source.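 How the source made its calls, unless noted: active means normalized viability below 100% at a tested concentration; inactive means the rest.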

Legend:
[1] = ovarian cancer cell viability with rucaparib, profiling panel, oncology-focused library, rucaparib conditional (AID 1508598); conditions: patient-derived ovarian cancer cells, CellTiter-Glo viability, 144 h, active compounds read low
[2] = target: Mitogen-activated protein kinase 7 (Homo sapiens) (UniProt Q13164); experiment: ERK5 transactivation activators in reporter cells, primary screen, cell-based, HTS (AID 1508626;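 active means luciferase signal above three times the same-plate solvent-only control wells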;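 further: luciferase driven by Gal4-ERK5 fusion binding five Gal4 sites before minimal TATA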); conditions: HeLa Gal4-ERK5 transactivation, 18 h, at 5 µM, active compounds read high
[3] = target: NAD(+) hydrolase SARM1 (Homo sapiens) (UniProt Q6SZW1); experiment: SARM1 TIR NADase inhibitors, cell lysate, NAD-Glo luminescence (AID 1508614;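 active means compound whose remaining NAD level is above about 45 nM, limit read from the data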;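 further: higher remaining NAD means stronger inhibition of SARM1 NADase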); conditions: SAM-TIR HEK293T lysate NADase, at 1 µM, active compounds read high
NAD(+) hydrolase SARM1 (Homo sapiens), sequence (Q6SZW1 whole entry, looked up): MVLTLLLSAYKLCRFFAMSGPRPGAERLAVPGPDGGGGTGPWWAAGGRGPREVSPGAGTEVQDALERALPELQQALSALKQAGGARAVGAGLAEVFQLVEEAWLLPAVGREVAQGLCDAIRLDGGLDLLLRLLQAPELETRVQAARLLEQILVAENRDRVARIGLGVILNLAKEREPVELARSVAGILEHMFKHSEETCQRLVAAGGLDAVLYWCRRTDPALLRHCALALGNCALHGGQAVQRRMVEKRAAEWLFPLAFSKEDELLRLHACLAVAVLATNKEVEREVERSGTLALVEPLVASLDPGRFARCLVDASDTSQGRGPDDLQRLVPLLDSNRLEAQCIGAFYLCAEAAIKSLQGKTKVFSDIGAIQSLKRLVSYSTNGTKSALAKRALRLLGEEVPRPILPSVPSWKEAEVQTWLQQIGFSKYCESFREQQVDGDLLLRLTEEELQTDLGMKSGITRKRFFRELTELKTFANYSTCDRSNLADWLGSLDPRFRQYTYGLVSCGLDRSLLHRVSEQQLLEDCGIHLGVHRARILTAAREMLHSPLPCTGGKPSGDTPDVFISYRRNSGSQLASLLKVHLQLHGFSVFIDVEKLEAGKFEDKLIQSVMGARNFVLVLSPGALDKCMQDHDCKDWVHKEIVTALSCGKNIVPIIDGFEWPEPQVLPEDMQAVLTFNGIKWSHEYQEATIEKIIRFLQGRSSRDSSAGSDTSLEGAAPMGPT

Mitogen-activated protein kinase 7 (Homo sapiens), sequence (Q13164 whole entry, looked up, the tested form may be a part): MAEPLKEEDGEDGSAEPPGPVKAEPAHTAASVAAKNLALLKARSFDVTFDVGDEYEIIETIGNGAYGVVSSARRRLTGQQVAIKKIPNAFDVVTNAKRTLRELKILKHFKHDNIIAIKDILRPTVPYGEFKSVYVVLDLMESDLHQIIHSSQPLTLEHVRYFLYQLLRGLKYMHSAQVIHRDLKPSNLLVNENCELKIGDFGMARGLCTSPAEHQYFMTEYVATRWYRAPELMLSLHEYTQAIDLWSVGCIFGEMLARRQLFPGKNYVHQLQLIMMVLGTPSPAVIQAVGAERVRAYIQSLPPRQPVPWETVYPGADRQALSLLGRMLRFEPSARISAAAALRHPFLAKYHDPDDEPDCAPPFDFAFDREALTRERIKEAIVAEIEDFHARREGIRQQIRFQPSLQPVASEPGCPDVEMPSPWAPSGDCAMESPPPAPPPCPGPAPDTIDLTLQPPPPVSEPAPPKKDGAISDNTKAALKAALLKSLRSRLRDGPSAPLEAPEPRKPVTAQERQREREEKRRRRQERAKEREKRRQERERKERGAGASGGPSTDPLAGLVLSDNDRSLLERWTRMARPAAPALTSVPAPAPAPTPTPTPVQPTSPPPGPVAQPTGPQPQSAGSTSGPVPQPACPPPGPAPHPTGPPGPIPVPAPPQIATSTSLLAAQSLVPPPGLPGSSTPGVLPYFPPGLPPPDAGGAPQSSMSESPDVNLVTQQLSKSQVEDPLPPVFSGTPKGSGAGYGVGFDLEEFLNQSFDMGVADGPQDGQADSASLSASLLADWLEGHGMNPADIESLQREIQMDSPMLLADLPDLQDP

COc1ccc(C2=N[C@H](c3ccc(Cl)cc3)[C@@H](c3ccc(Cl)cc3)N2C(=O)N2CCNC(=O)C2)c(OC(C)C)c1
active: viability ([1]; at 0.000305 µM, OCI-P5x cells, with rucaparib 20 µM, 100% = cells with rucaparib alone) 88.9% | viability ([1]; at 0.000305 µM, OCI-P5x cells, without rucaparib) 86.6% | viability ([1]; at 0.00122 µM, OCI-P5x cells, with rucaparib 20 µM, 100% = cells with rucaparib alone) 93.4% | viability ([1]; at 0.00122 µM, OCI-P5x cells, without rucaparib) 85.3% | viability ([1]; at 0.00488 µM, OCI-P5x cells, with rucaparib 20 µM, 100% = cells with rucaparib alone) 95.4% | viability ([1]; at 0.00488 µM, OCI-P5x cells, without rucaparib) 90.1% | viability ([1]; at 0.0195 µM, OCI-P5x cells, with rucaparib 20 µM, 100% = cells with rucaparib alone) 96.3% | viability ([1]; at 0.0195 µM, OCI-P5x cells, without rucaparib) 86.4% | viability ([1]; at 0.0781 µM, OCI-P5x cells, with rucaparib 20 µM, 100% = cells with rucaparib alone) 86.1% | viability ([1]; at 0.0781 µM, OCI-P5x cells, without rucaparib) 78.2% | viability ([1]; at 0.313 µM, OCI-P5x cells, with rucaparib 20 µM, 100% = cells with rucaparib alone) 64.3% | viability ([1]; at 0.313 µM, OCI-P5x cells, without rucaparib) 56.8% | viability ([1]; at 1.25 µM, OCI-P5x cells, with rucaparib 20 µM, 100% = cells with rucaparib alone) 98.1% | viability ([1]; at 1.25 µM, OCI-P5x cells, without rucaparib) 98% | viability ([1]; at 5 µM, OCI-P5x cells, with rucaparib 20 µM, 100% = cells with rucaparib alone) 94.1% | viability ([1]; at 5 µM, OCI-P5x cells, without rucaparib) 98.2%
inactive: viability ([1]; at 0.000305 µM, OCI-C5x cells, with rucaparib 10 µM, 100% = cells with rucaparib alone) 112% | viability ([1]; at 0.000305 µM, OCI-C5x cells, without rucaparib) 103% | viability ([1]; at 0.00122 µM, OCI-C5x cells, with rucaparib 10 µM, 100% = cells with rucaparib alone) 118% | viability ([1]; at 0.00122 µM, OCI-C5x cells, without rucaparib) 101% | viability ([1]; at 0.00488 µM, OCI-C5x cells, with rucaparib 10 µM, 100% = cells with rucaparib alone) 130% | viability ([1]; at 0.00488 µM, OCI-C5x cells, without rucaparib) 112% | viability ([1]; at 0.0195 µM, OCI-C5x cells, with rucaparib 10 µM, 100% = cells with rucaparib alone) 127% | viability ([1]; at 0.0195 µM, OCI-C5x cells, without rucaparib) 105% | viability ([1]; at 0.0781 µM, OCI-C5x cells, with rucaparib 10 µM, 100% = cells with rucaparib alone) 120% | viability ([1]; at 0.0781 µM, OCI-C5x cells, without rucaparib) 111% | viability ([1]; at 0.313 µM, OCI-C5x cells, with rucaparib 10 µM, 100% = cells with rucaparib alone) 111% | viability ([1]; at 0.313 µM, OCI-C5x cells, without rucaparib) 107% | viability ([1]; at 1.25 µM, OCI-C5x cells, with rucaparib 10 µM, 100% = cells with rucaparib alone) 114% | viability ([1]; at 1.25 µM, OCI-C5x cells, without rucaparib) 102% | viability ([1]; at 5 µM, OCI-C5x cells, with rucaparib 10 µM, 100% = cells with rucaparib alone) 182% | viability ([1]; at 5 µM, OCI-C5x cells, without rucaparib) 137%

C[C@@H]1O[C@@H]1P(=O)(O)O
inactive: luciferase signal [2] 76 AU

Cn1nnnc1SCC1=C(C(=O)O)N2C(=O)[C@@H](NC(=O)[C@H](OC=O)c3ccccc3)[C@H]2SC1
inactive: luciferase signal [2] 16 AU

CC1C(=O)OC2CC34C5CC(C(C)(C)C)C36C(OC(=O)C6O)OC4(C(=O)O5)C21O (configuration not stated)
inactive: luciferase signal [2] 36 AU

CO[C@@H]1[C@@H](O[C@@H]2O[C@H](C)[C@@H](O[C@H]3C[C@@](C)(O)[C@@H](O)[C@H](C)O3)[C@H](N(C)C)[C@H]2O)[C@@H](CC=O)C[C@@H](C)[C@@H](O[C@H]2CC[C@H](N(C)C)[C@@H](C)O2)/C=C/C=C/C[C@@H](C)OC(=O)C[C@H]1O
inactive: remaining NAD [3] 10 nM | luciferase signal [2] 216 AU

CC(=O)OCC(=O)[C@@]1(O)CCC2C3CC[C@@H]4C[C@H](O)CC[C@]4(C)C3C(=O)C[C@@]21C (some centres not stated)
inactive: luciferase signal [2] 112 AU

COc1cc(-c2oc3cc(O)ccc3c(=O)c2O)ccc1O
inactive: luciferase signal [2] 92 AU

CN[C@@H]1[C@H](O[C@H]2[C@H](O[C@H]3[C@H](O)[C@@H](O)[C@H](N=C(N)N)[C@@H](O)[C@@H]3N=C(N)N)O[C@@H](C)[C@]2(O)C=O)O[C@@H](CO)[C@H](O)[C@H]1O
inactive: remaining NAD [3] 10 nM | luciferase signal [2] 80 AU

CC1(C)S[C@@H]2[C@H](NC(=O)[C@H](C(=O)O)c3ccsc3)C(=O)N2[C@H]1C(=O)O
inactive: remaining NAD [3] 10 nM | luciferase signal [2] 44 AU

CC(=O)OCC(=O)[C@@]1(O)[C@@H](C)C[C@H]2[C@@H]3CCC4=CC(=O)C=C[C@]4(C)[C@@]3(F)[C@@H](O)C[C@@]21C
inactive: remaining NAD [3] 10 nM | luciferase signal [2] 132 AU

CC(=O)[C@H]1CC[C@H]2[C@@H]3CC=C4C[C@@H](OC(=O)CCC(=O)O)CC[C@]4(C)[C@H]3CC[C@]12C
inactive: remaining NAD [3] 10 nM | luciferase signal [2] 52 AU
